Source: PubChem BioAssay (EPA / NIEHS)
Inconclusive results are not listed. Activity calls are given as the source filed them. Rule for the calls: active = hit-call score of the fitted dose curve at least 0.9, where 1 is the maximum; inconclusive = response in the unintended direction; inactive = score below 0.9.

assay: ATG_M_32_TRANS: Attagene TRANS-FACTORIAL HepG2 Assay for M32 Transcription Factor (Internal Marker) (AID 2282984); settings: HepG2 Attagene TRANS M32 internal marker reporter
Experimental: ATG_TRANS is a cell-based, multiplexed-readout assay that uses HepG2, a human liver cell line, with measurements taken at 24 hours after chemical dosing in a 24-well plate.ATG_M_32_TRANS is one of 30 assay component(s) measured or calculated from the ATG_TRANS assay. It is designed to make measurements of mRNA induction, a form of inducible reporter, as detected with fluorescence intensity signals by Reverse transcription polymerase chain reaction (RT-PCR) and Capillary electrophoresis technology.Data from the assay component ATG_M_32_TRANS was analyzed into 1 assay endpoint. This assay endpoint, ATG_M_32_TRANS, was analyzed in the positive analysis fitting direction relative to DMSO as the negative control and baseline of activity. Using a type of inducible reporter, measures of mRNA for gain-of-signal activity can be used to understand the background control at the transcription factor-level as they relate to the gene . Furthermore, this assay endpoint can be referred to as a secondary readout, because this assay has produced multiple assay endpoints where this one serves a background control function. To generalize the intended target to other relatable targets, this assay endpoint is annotated to the background measurement intended target family, where the subfamily is internal marker.
Human liver HepG2 cells are transiently transfected with multiple reporter transcription units (MRTUs) in 6-well plates using FuGene 6 reagent (Roche; 3 ml FuGene/1 mg DNA). The MRTU constructs are regulated by a cis-regulating element (promoter). […] A major difference between the CIS and TRANS system is that in CIS activities of endogenous TFs are measured, whereas the TRANS assay evaluates changes in activities of exogenous, chimeric NR-Gal4 proteins. […] At the end of 24 hour incubation, total RNA was isolated using TriZol reagent (Invitrogen). The isolated RNA is then reverse-transcribed using oligo(dT) primer and Mo-MLV reverse transcriptase (Invitrogen) with DNAse I (Ambion) treatment for 30 min. The one-tenth of the produced cDNA was amplified by PCR using Taq DNA polymerase (Invitrogen) and two reporter sequence-specific primers. The PCR products were fluorescently labeled by primer extension with 6-arboxyfluorescein (6-FAM) 5'-labeled reporter sequence-specific primer (2 min at 95 C, 20 s at 68 C and 10 min at 72 C) and these products were digested with 5U of HpaI (New England Biolabs) for 2h at 37 C. The fragments were purified using Qiaquick PCR columns (Qiagen), analyzed on an ABI 3130xL genetic analyzer (Applied Biosystems) with peak positions identified by using a set of X-rhodamine (ROX)-labeled MapMarker1000 molecular weight standards (BioVentures). The raw capillary electrophoresis data was processed using Attagraph software (Attagene).

outcome, inactive:
Nc1ccc(Cl)c([N+](=O)[O-])c1
C=C(C)[C@@H]1CC=C(C)C(=O)C1
CC(C)(C)CC(C)(C)c1ccc(OCCOCC[N+](C)(C)Cc2ccccc2)cc1
CC(C)(N=C=O)c1cccc(C(C)(C)N=C=O)c1
CN(C)CCOC(C)(c1ccccc1)c1ccccn1 (stereo not given)
C=Cc1ccc(C)cc1
CCCCCCOCCOCCO
CC(C)=CCCC(C)CCOC=O (stereo not given)
CCCCOC(=O)CCCCCCCC(=O)OCCCC
Clc1ccc(C(c2ccccc2Cl)C(Cl)Cl)cc1 (stereo not given)
COc1ccc(CCC(C)=O)cc1
CCCCCCCCc1ccc(S(=O)(=O)O)cc1
COC(=O)c1ccc(OC)cc1
O=CCc1ccccc1
OCC#CCO
COCCOCCOCCO
CCOC(=O)C1OC1c1ccccc1 (stereo not given)
C[C@H]1C[C@@H](O)CC(C)(C)C1
C[Si](C)(C)O[Si](C)(C)C
Clc1cc(Cl)c(-c2c(Cl)c(Cl)cc(Cl)c2Cl)cc1Cl
COCCc1ccc(OCC(O)CNC(C)C)cc1 (stereo not given)
CCCCCc1ccco1
CC1CC(O)CC(C)(C)C1 (stereo not given)
O=C(O)CNc1ccccc1
Cc1cc(CCC(=O)OCCOCCOCCOC(=O)CCc2cc(C)c(O)c(C(C)(C)C)c2)cc(C(C)(C)C)c1O
CCCC(=O)OC(C)(C)Cc1ccccc1
CCC(C)S (stereo not given)
CN(C)CCOc1ccc(/C(=C(/CCCl)c2ccccc2)c2ccccc2)cc1
Cc1c(C2(c3cc(Br)c(O)c(Br)c3C)OS(=O)(=O)c3ccccc32)cc(Br)c(O)c1Br
Nc1c(S(=O)(=O)O)cc(Br)c2c1C(=O)c1ccccc1C2=O
CC1(C)COCN1
c1ccc(CCc2ccccc2)cc1
C=CC(C)C#N (stereo not given)
COc1ccc(CCO)cc1
CCc1cc(C(C)(C)C)c(O)c(C(C)(C)C)c1
CC1=NN(c2ccc(S(=O)(=O)O)cc2)C(=O)C1
CC(=O)O[C@@H]1CC2CCC1(C)C2(C)C (stereo not given in full)
CC1(C)C(=O)N(Cl)C(=O)N1Br
COc1ccccc1N=Nc1c(S(=O)(=O)O)cc2cc(S(=O)(=O)O)cc(NC(C)=O)c2c1O
CS(=O)(=O)OCCCCOS(C)(=O)=O
